Only some compounds are listed: those with a hit (about 2.3% of all), similar ones and a draw of the others.
POLH inh = inhibitors of human DNA polymerase eta | Q9Y253 | recombinant Pol eta, fluorescent DNA replication assay | Potency, µM (highest dose often 114 µM), inactives show at the highest dose activity change, negative = inhibition, most hits filed as inhibitors | actives 1.2% (n = 390,000) | AID 588591; further: on the % scale 0 is the no-effect control and ±100 the full control effect
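Fluorescent replication assay: 50 nM final substrate added after a 15 min room-temperature compound preincubation with 10 nM enzyme. Signal taken at 0 min and again at 10 min.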
WRN inhibitor = blocks human WRN helicase; Potency, µM (titrated, usually from 114 µM), without a hit: top-dose activity change, negative = inhibition, hits mostly inhibitors; WRN helicase unwinding, fluorescent forked duplex, kinetic; actives 0.46% (n = 360,000); Q14191; further: on the % scale 0 is the no-effect control and ±100 the full control effect; nearly all actives have a fitted effect of over 55% in size
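WRN at 20 nM final was preincubated with compound for 15 min at room temperature; reaction started with 100 nM forked duplex oligonucleotide carrying fluorophore and quencher plus 2 mM ATP (final). Unwinding followed kinetically by red fluorescence (ex 525/em 598 nm).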
Pol beta inh = DNA polymerase beta (human) inhibition; Pol beta primer extension/strand displacement, fluorescence kinetic; Potency, µM (titrated, usually from 114 µM), without a hit: at the top dose activity change, negative = inhibition, usual class: inhibitors; actives 1.3% (n = 340,000); further: on the % scale 0 is the no-effect control and ±100 the full control effect
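Pol beta (10 nM) and compounds were preincubated 15 min at room temperature, then 50 nM substrate (final) started primer extension/strand displacement. Reads were taken at 0 and 10 min; concentration-response data were fitted to a four-parameter Hill equation.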
POLI inh = DNA polymerase iota (human) inhibition | Q9UNA4 | Pol iota fluorescent replication assay, 10 min | Potency, µM (doses to about 115 µM), for the others: at the highest dose activity, negative = inhibition, hits mostly inhibitors | actives 1% (n = 390,000) | AID 588590
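Fluorescent replication assay read twice, at 0 min and 10 min after adding 50 nM (final) substrate. Enzyme (10 nM) and compounds were first incubated 15 min at room temperature; enzyme-free buffer wells were negative controls.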
Pol kappa inh = blocks human DNA polymerase kappa activity; purified Pol kappa, fluorescent DNA synthesis assay, 10 min; Q9UBT6; Potency, µM (highest dose often 107 µM), inactives show at the top dose activity, negative = inhibition, most hits filed as inhibitors; actives 0.53% (n = 400,000); further: on the % scale 0 is the no-effect control and ±100 the full control effect
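10 nM Pol kappa was preincubated with compounds for 15 min at room temperature. Reaction started with 50 nM (final) substrate. Fluorescence read kinetically at 0 and 10 min.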
* = called active by the depositor; [ ] = dose if it differs, or a comment. The call rests on the fitted dose curve; in most records, active means well fitted curve in the direction sought with a large enough effect; inconclusive means small, poorly fitted or top-dose-only effect, or another doubt; inactive means no such curve, though single readings can be large; an effect the other way counts as inactive or inconclusive. Potency means the concentration at half of the fitted maximal effect.

Results for N#C/C(=C\c1c(Oc2ccc(F)cc2)nc2ccccn2c1=O)c1nc2ccccc2s1 ?
POLH inh: -20%; Pol beta inh: inconclusive; POLI inh: 20µM*; Pol kappa inh: inconclusive

Results for COc1ccc2nc3c(cc2c1)Cn1c-3nc2ccccc2c1=O ?
POLI inh: inconclusive; Pol kappa inh: -3%

What do the screens show for `CN1C(=O)c2ccccc2N(C)C1c1ccc2c(c1)OCO2` (centres undefined)?
POLH inh: -6%; WRN inhibitor: -6%; Pol beta inh: -14%; POLI inh: 2%; Pol kappa inh: -19%

How did N#Cc1ccc(/C=C/C(=O)c2ccccc2)cc1 do in these assays?
POLH inh: 9%; WRN inhibitor: -31%; Pol beta inh: 1%; POLI inh: inconclusive; Pol kappa inh: -4%

Results for Cn1ncc(Br)c1C(=O)N/N=C/c1cccc(OC2CSC2)c1 ?
POLH inh: -14%; WRN inhibitor: -1%; Pol beta inh: 3%; POLI inh: -14%; Pol kappa inh: -14%

What do the screens show for `N#Cc1c(Cl)nc(N/N=C/c2ccccc2)c(Cl)c1Cl`?
POLH inh: -14%; WRN inhibitor: -9%; Pol beta inh: 20µM*; POLI inh: 3%; Pol kappa inh: -5%

How did CCOc1ccc(/C=C/c2cc[n+](C)c3ccccc23)cc1OCC do in these assays?
POLI inh: 27%; Pol kappa inh: -29%

What do the screens show for `CC(C)(C)OC(=O)N1CCC(c2c(C(=O)N3CCCCC3)cnn2-c2ccccc2Cl)CC1`?
POLH inh: -15%; Pol beta inh: 6%; POLI inh: 40%; Pol kappa inh: -3%

How did COc1ccc(/C=C\C(=O)Nc2ccccc2C(=O)O)cc1OC do in these assays?
Pol kappa inh: -7%[19.4 µM]

What do the screens show for `Cc1ccc(/C=[N+](\[O-])c2ccc(N(C)C)cc2)c2nsnc12`?
POLH inh: -1%; WRN inhibitor: -5%[11.6 µM]; Pol beta inh: inconclusive; POLI inh: 50µM*; Pol kappa inh: -16%

How did CCc1ccc(NC(=O)C(C)OC(=O)c2ccc(NS(=O)(=O)c3ccc(C)c([N+](=O)[O-])c3)cc2)cc1 (centres undefined) do in these assays?
POLH inh: 79µM*; WRN inhibitor: -2%[11.6 µM]; Pol beta inh: -2%; POLI inh: inconclusive; Pol kappa inh: inconclusive

How did CC(C)c1ccc(/C=C2\SC(=S)N(CCC(=O)NCCCn3ccnc3)C2=O)cc1 do in these assays?
POLH inh: -17%; WRN inhibitor: -11%; Pol beta inh: 40µM*; POLI inh: -28%; Pol kappa inh: inconclusive

Results for CC(=O)Nc1cccc(NC(=O)Nc2cccc3ccccc23)c1 ?
POLH inh: 8%; WRN inhibitor: -2%; Pol beta inh: 50µM*; POLI inh: inconclusive; Pol kappa inh: -3%

Results for CS(=O)(=O)Oc1ccc2c(c1)O/C(=C\c1cccnc1)C2=O ?
POLH inh: -14%; WRN inhibitor: -1%; Pol beta inh: 26%; POLI inh: -9%; Pol kappa inh: -7%

How did C=C1C(=O)C23C(O)C1CCC2C12CCCC(C)(COC(C)=O)C1C(O)C3(O)OC2 (centres undefined) do in these assays?
POLH inh: 1%; WRN inhibitor: 18µM*; POLI inh: -3%; Pol kappa inh: -4%

How did Cc1ccc(S(=O)(=O)c2ncccc2N)cc1 do in these assays?
POLH inh: 3%; WRN inhibitor: 1%; Pol beta inh: 26%; POLI inh: -7%; Pol kappa inh: -18%

Results for CCCCNC(=O)c1ccc2nc(-c3cccs3)c(-c3cccs3)nc2c1 ?
POLI inh: 16%; Pol kappa inh: 1%

Results for CCc1cccc(CC)c1NC(=O)CCS(=O)(=O)c1ccc(Br)s1 ?
POLH inh: -12%; Pol beta inh: 20µM*; POLI inh: 2%; Pol kappa inh: -4%

Results for CCOC(=O)C1Nc2ccc(C)cc2C2C=CCC12 (centres undefined) ?
POLH inh: -11%; WRN inhibitor: -7%; POLI inh: inconclusive; Pol kappa inh: -22%

Results for Cc1ccccc1-c1cc(C(=O)N2CCCC2)c2ccccc2n1 ?
POLH inh: inconclusive; WRN inhibitor: -22%; Pol beta inh: inconclusive; POLI inh: 25µM*; Pol kappa inh: inconclusive

How did CS(=O)(=O)Nc1ccc(C(=O)NCCSCc2ccco2)cc1 do in these assays?
POLH inh: inconclusive; WRN inhibitor: -23%; Pol beta inh: -21%; POLI inh: 10%; Pol kappa inh: -10%

Results for COc1ccc(NC(=O)CSc2nnc(-c3ccccc3)n2N)cc1 ?
POLH inh: 9%; WRN inhibitor: -15%; Pol beta inh: 0%; POLI inh: -8%; Pol kappa inh: -2%

What do the screens show for `COc1ccc(NS(=O)(=O)c2cccc(C(=O)NN=Cc3cc(Br)c(O)c(Br)c3)c2)cc1`?
POLH inh: 45µM*; WRN inhibitor: inconclusive; POLI inh: 16µM*; Pol kappa inh: inconclusive

Results for O=C(/C=C/c1ccc(F)cc1)NCc1ccco1 ?
POLH inh: inconclusive; WRN inhibitor: -17%; Pol beta inh: 56µM*; POLI inh: inconclusive; Pol kappa inh: -34%

How did CN1/C(=C\P(=O)(N(C)C)N(C)C)C(C)(C)c2ccccc21 do in these assays?
POLH inh: -5%; WRN inhibitor: 50µM*; Pol beta inh: 5%; POLI inh: inconclusive; Pol kappa inh: -14%

Results for O=C(Cc1ccccc1)Nc1ccc(NC(=O)c2ccccc2)nc1 ?
POLH inh: 6%; WRN inhibitor: -2%; Pol beta inh: 63µM*; POLI inh: 76%; Pol kappa inh: -5%

What do the screens show for `O=c1cc(CN2CCN(S(=O)(=O)c3ccc4c(c3)OCCO4)CC2)c2ccc(O)cc2o1`?
POLH inh: inconclusive; WRN inhibitor: -20%; Pol beta inh: 35µM*; POLI inh: 35µM*; Pol kappa inh: inconclusive

How did COc1ccc(NC(=O)NNC(=O)COc2ccc([N+](=O)[O-])c(C)c2)cc1OC do in these assays?
POLH inh: -16%; WRN inhibitor: -17%; Pol beta inh: 50µM*; POLI inh: 34%; Pol kappa inh: -4%

What do the screens show for `CCOc1ccc2nc(SCC(=O)NC(=O)NCc3ccco3)sc2c1`?
POLH inh: -9%; WRN inhibitor: -4%; Pol beta inh: 24%; POLI inh: 0%; Pol kappa inh: 0%

What do the screens show for `O=C(Nc1ccc(Cl)cc1Cl)[C@@H]1CC=C[C@@H]2CCN(C3CC3)C(=O)[C@@H]21`?
POLI inh: 12%; Pol kappa inh: 12%

What do the screens show for `COc1ccc(Cn2c(C3CCCCC3)nc3c(c(=O)c4ccccc4n3C)c2=O)cc1`?
POLH inh: inconclusive; WRN inhibitor: -12%; Pol beta inh: 4.5µM*; POLI inh: 18%; Pol kappa inh: -3%

Results for Cc1ccc(C=C2C(=O)c3ccccc3C2=O)s1 ?
POLH inh: inconclusive; WRN inhibitor: inconclusive; Pol beta inh: -1%; POLI inh: 25µM*; Pol kappa inh: -16%
